# Laboratory results published in PubChem BioAssay.
# Several values for one entry are separate records, joined by “and”; a condition that tells them apart may be missing. Equal entries are not always repeated. Results filed as inconclusive are left out. The source holds several records for some structures; these can differ, active in one and inactive in another. Activity calls are given as the source filed them.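 Rule for the calls, unless noted: active = normalized viability below 100% at a tested concentration; inactive = the rest.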
# Legend:
# [1] = growth inhibition of DIPG glioma cells, dose response, cell-based, SU-DIPG-XVII, MIPE5.0, CellTiter-Glo, qHTS (AID 1347060; cut-off not given, nearly all actives have AC50 up to about 26 µM;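 note: cells exposed to compound for 48 hours before viability readout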); conditions: SU-DIPG-XVII viability, CellTiter-Glo ATP luminescence
# [2] = growth inhibition of DIPG glioma cells, dose response, cell-based, JHH-DIPG-1, MIPE4.0, CellTiter-Glo, qHTS (AID 1347062; cut-off not given, nearly all actives have AC50 up to about 27 µM;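 for AC50: cells exposed to compound for two days before readout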); conditions: JHH-DIPG-1 viability, CellTiter-Glo ATP luminescence
# [3] = growth inhibition of DIPG glioma cells, dose response, cell-based, SU-DIPG-IV, MIPE4.0, CellTiter-Glo, qHTS (AID 1347063; cut-off not given, nearly all actives have AC50 up to about 30 µM;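 note: compound exposure lasted 48 hours before the viability readout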); conditions: SU-DIPG-IV viability, CellTiter-Glo ATP luminescence
# [4] = growth inhibition of DIPG glioma cells, dose response, cell-based, SU-DIPG-XIII, MIPE5.0, CellTiter-Glo, qHTS (AID 1347064; cut-off not given, nearly all actives have AC50 up to about 23 µM;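 note: cells exposed to compound for 48 hours before the viability read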); conditions: SU-DIPG-XIII viability, CellTiter-Glo ATP luminescence
# [5] = viability loss in pontine glioma line – cell-based, SU-DIPG-XXV, MIPE5.0, CellTiter-Glo, qHTS, dose response (AID 1347065; cut-off not given, nearly all actives have AC50 up to about 26 µM;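 note: cells exposed to compound for 48 hours before ATP readout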); conditions: CellTiter-Glo ATP luminescence
# [6] = JHH-DIPG-1 glioma cell viability, MIPE5.0 library, CellTiter-Glo luminescence, qHTS (AID 1347067; cut-off not given, nearly all actives have AC50 up to about 26 µM;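 note: cells exposed to compound for 48 hours before readout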); conditions: JHH-DIPG-1 glioma viability, CellTiter-Glo ATP luminescence
# [7] = modifiers of HSF1 nuclear foci, imaging, Selleck Cancer Library (AID 1347162; in the data active = plate-normalised HSF1 focus index below about 0.46); conditions: human cells, at 10 µM; SSMD: measured here: HSF1 foci SSMD mean; cell count: measured here: cell number; plate-normalised HSF1 focus index: stronger effect = lower value
# [8] = LFS_MB_P medulloblastoma growth inhibition, cell-based, chromothripsis tumors, cisplatin or BGB combos (AID 1671449; in the data active = inhibition above about 80%;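 note: cells exposed for 96 hours; 0% = vehicle DMSO and 100% = killing by high DMSO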); conditions: LFS_MB_P medulloblastoma cells
# [9] = HDN33 neuroblastoma growth inhibition, cell-based, chromothripsis tumors, cisplatin or BGB combos (AID 1671450; in the data active = inhibition above about 80%;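 note: cells exposed to compound for four days; 0% = vehicle DMSO and 100% = cell killing by high DMSO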); conditions: HDN33 neuroblastoma cells, stronger effect = higher value
# [10] = ICB984 medulloblastoma cell growth inhibition, synergistic combos for chromothripsis tumors, cisplatin or BGB combos (AID 1671451; call rule not given here;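 note: cells exposed for 96 hours before readout; 0% = vehicle DMSO and 100% = killing by high DMSO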); conditions: ICB984 medulloblastoma cells, drug combinations, stronger effect = higher value
# [11] = HTB85 osteosarcoma cell growth inhibition, synergistic combos for chromothripsis tumors, BGB or cisplatin IC20 combos (AID 1671453; in the data active = inhibition above about 80%;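 note: cells exposed for 96 hours before readout; 0% = vehicle DMSO and 100% = high DMSO killing control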); conditions: HTB85 osteosarcoma cells, drug combinations, stronger effect = higher value
# [12] = MDA-MB-436 breast carcinoma cell growth inhibition, synergistic combos for chromothripsis tumors, BGB or cisplatin combos (AID 1671458; call rule not given here;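 note: cells exposed for 96 hours; 0% = vehicle DMSO and 100% = killing by high DMSO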); conditions: MDA-MB-436 breast carcinoma growth inhibition, drug combinations, stronger effect = higher value
# [13] = growth inhibition of BT084 medulloblastoma cells, cell-based, ICGC_MB145, cisplatin and BGB IC40 combos (AID 1671461; in the data active = inhibition above about 80%;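 note: cells exposed to drugs for 96 hours; 0% = vehicle DMSO and 100% = high DMSO full killing control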); conditions: drug combinations, stronger effect = higher value
# [14] = growth inhibition of RCMB18 medulloblastoma cells, cell-based, cisplatin and BGB IC40 combos (AID 1671462; in the data active = inhibition above about 80%;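 note: cells exposed to compound for four days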); conditions: stronger effect = higher value
# [15] = SU-DIPG-XXV glioma cell viability, MIPE5.0 library, qHTS (AID 1347068; cut-off not given, nearly all actives have IC50 up to about 30 µM;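 note: cells exposed to compound for 48 hours before viability readout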)
# [16] = sensitizers of A549 cells to miR-34 induction, primary screen, imaging, A549 dox-inducible miR-34, nuclei and caspase counts (AID 1347080;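 active = compounds whose cell count with miR-34 switched on is under 0.7 times the count with it off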); conditions: A549 miR-34 inducible, Hoechst nuclei count, 48 h
# [17] = survival rescue of mitochondrial mutant cells in low glucose, primary screen, MELAS cybrids, Rieske KO mouse fibroblasts, CellTiter-Glo (AID 1508586;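 active = mean z-score across replicates of 1.96 or higher in either the MELAS or the Rieske mutant cell line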;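 note: z relative to plate mean and SD of compound and empty wells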)
# [18] = ovarian cancer cell viability with rucaparib, profiling panel, oncology-focused library, rucaparib conditional (AID 1508598); conditions: patient-derived ovarian cancer cells, CellTiter-Glo viability, 144 h, stronger effect = lower value
# [19] = stronger effect = lower value, cell number ratio, induced over uninduced
# [20] = measured here: relative caspase fold change +Dox/-Dox
# [21] = measured here: total cells with miR-34 induction, stronger effect = lower value
# [22] = measured here: total cells without miR-34 induction
smiles,measurement,setting,value
Cc1[nH]c2ccccc2c1CCNCc1ccc(/C=C/C(=O)NO)cc1,AC50,[1],1180 nM (active)
same,AC50,[2],132 nM (active)
same,AC50,[3],332 nM (active)
same,AC50,[4],166 nM (active)
same,AC50,[5],148 nM (active)
same,AC50,[6],166 nM (active)
same,SSMD,[7],-3.12
same,cell count,[7],7220
same,plate-normalised HSF1 focus index,[7],0.803 (inactive)
same,inhibition,"[8]; at 0.5 µM, stronger effect = higher value",42% (inactive) and 87.2% (active)
same,inhibition,"[8]; measured here: combination with BGB IC20, at 0.005 µM",-5.26% and -19.1%
same,inhibition,"[8]; measured here: combination with BGB IC40, at 0.005 µM",-17.3% and -29%
same,inhibition,"[8]; measured here: combination with BGB IC40, at 0.05 µM",-6.97% and -48.6%
same,inhibition,"[8]; measured here: combination with cisplatin, at 0.5 µM, stronger effect = higher value",84.3% and 119%
same,inhibition,"[8]; measured here: combination with cisplatin, at 5 µM, stronger effect = higher value",120% and 116%
same,inhibition,"[9]; BGB combo, at 5 µM",99.9% and 99.7%
same,inhibition,[9]; at 0.5 µM,99.7% (active) and 60.8% (inactive)
same,inhibition,"[9]; cisplatin combo, at 5 µM",99.9% and 100%
same,inhibition,"[9]; measured here: with BGB IC20 combination, at 0.5 µM",99.5% and 57.1%
same,inhibition,"[9]; measured here: with cisplatin IC20 combination, at 0.5 µM",99.8% and 58.2%
same,inhibition,"[9]; single agent, at 5 µM",99.9%
same,inhibition,"[10]; BGB IC20 combo, at 0.005 µM",86.9% and 15.5%
same,inhibition,"[10]; BGB IC40 combo, at 0.005 µM",98.3% and 28.4%
same,inhibition,"[10]; BGB IC40 combo, at 0.05 µM",99.9% and 97.7%
same,inhibition,[10]; at 0.5 µM,-9.68% (inactive) and -7.76% (inactive)
same,inhibition,"[10]; cisplatin combo, at 0.05 µM",99.9% and 97.7%
same,inhibition,"[10]; cisplatin combo, at 0.5 µM",-13.7% and 4.07%
same,inhibition,"[10]; cisplatin combo, at 5 µM",25.1% and -22.1%
same,inhibition,"[10]; measured here: 5 uM single agent, at 5 µM",26.1% and 8.36%
same,inhibition,[11]; at 0.5 µM,99.9% (active) and 73.4% (inactive)
same,inhibition,"[11]; measured here: with BGB IC20, at 0.5 µM",100% and 62.5%
same,inhibition,"[11]; measured here: with BGB IC20, at 5 µM",99.9% and 99.8%
same,inhibition,"[11]; measured here: with cisplatin IC20, at 0.5 µM",100% and 90.3%
same,inhibition,"[11]; measured here: with cisplatin IC20, at 5 µM",100%
same,inhibition,"[11]; single agent, at 5 µM",99.9% and 100%
same,inhibition,[12]; at 0.5 µM,68.6% (inactive) and 35.2% (inactive)
same,inhibition,"[12]; measured here: BGB combination, at 0.5 µM",60.4% and 26.7%
same,inhibition,"[12]; measured here: BGB combination, at 5 µM",70.3% and 56.2%
same,inhibition,"[12]; measured here: cisplatin combination, at 0.5 µM",66.3% and 33.8%
same,inhibition,"[12]; measured here: cisplatin combination, at 5 µM",80.8% and 74.3%
same,inhibition,[13]; at 0.5 µM,90.4% (active) and 65.9% (inactive)
same,inhibition,"[13]; cisplatin combination, at 0.5 µM",101% and 78.2%
same,inhibition,"[13]; cisplatin combination, at 5 µM",102% and 105%
same,inhibition,"[13]; measured here: BGB IC40 combination 0.05 uM, at 0.05 µM",52.7% and 3.36%
same,inhibition,"[13]; single agent, at 5 µM",109% and 106%
same,inhibition,[14]; at 0.5 µM,91% (active) and 38.1% (inactive)
same,inhibition,"[14]; cisplatin combo, at 5 µM",99% and 97.8%
same,inhibition,"[14]; measured here: BGB IC40 combination, at 0.05 µM",28.7% and -11.4%
same,inhibition,"[14]; measured here: combination with cisplatin, at 0.5 µM",95.9% and 50.4%
same,inhibition,"[14]; single agent, at 5 µM",97.1% and 93.2%
COc1ccc(/C=C\c2cc(OC)c(OC)c(OC)c2)cc1O,AC50,[1],6.62 nM (active)
same,AC50,[2],8.33 nM (active)
same,outcome,[3],inactive
same,AC50,[4],18.6 nM (active)
same,AC50,[5],10.5 nM (active)
same,AC50,[6],10.5 nM (active)
same,IC50,[15],14.8 nM (active)
same,fold change,[16]; [19],1.24 (inactive)
same,fold change,[16]; [20],0.571
same,cell count,[16]; [21],1250
same,cell count,[16]; [22],1010
same,SSMD,[7],0.749
same,cell count,[7],6590
same,plate-normalised HSF1 focus index,[7],1.05 (inactive)
Cn1c2ccccc2c2c3c(c4c5ccccc5n(CCC#N)c4c21)CNC3=O,AC50,[1],8330 nM (active)
same,outcome,[2],inactive
same,AC50,[3],148 nM (active)
same,AC50,[4],13200 nM (active)
same,AC50,[5],7420 nM (active)
same,AC50,[6],11800 nM (active)
same,fold change,[16]; [19],0.591 (active)
same,fold change,[16]; [20],1.06
same,cell count,[16]; [21],1520
same,cell count,[16]; [22],2580
O=C(Nc1cn[nH]c1-c1nc2ccc(CN3CCOCC3)cc2[nH]1)NC1CC1,AC50,[1],1660 nM (active)
same,AC50,[2],10500 nM (active)
same,AC50,[3],1320 nM (active)
same,AC50,[4],5900 nM (active)
same,AC50,[5],661 nM (active)
same,AC50,[6],1860 nM (active)
same,IC50,[15],8330 nM (active)
same,fold change,[16]; [19],1.08 (inactive)
same,fold change,[16]; [20],0.829
same,cell count,[16]; [21],1190
same,cell count,[16]; [22],1110
same,z-score,"[17]; MELAS cybrid survival, CellTiter-Glo 48 h, stronger effect = higher value",2.04 (active)
same,z-score,"[17]; Rieske KO mouse fibroblast survival, CellTiter-Glo 72 h",-1.89
same,viability,"[18]; at 0.000305 µM, OCI-C5x cells, with rucaparib 10 µM, 100% = cells with rucaparib alone",103% (inactive)
same,viability,"[18]; at 0.000305 µM, OCI-C5x cells, without rucaparib",125% (inactive)
same,viability,"[18]; at 0.000305 µM, OCI-P5x cells, with rucaparib 20 µM, 100% = cells with rucaparib alone",120% (inactive)
same,viability,"[18]; at 0.000305 µM, OCI-P5x cells, without rucaparib",122% (inactive)
same,viability,"[18]; at 0.00122 µM, OCI-C5x cells, with rucaparib 10 µM, 100% = cells with rucaparib alone",128% (inactive)
same,viability,"[18]; at 0.00122 µM, OCI-C5x cells, without rucaparib",132% (inactive)
same,viability,"[18]; at 0.00122 µM, OCI-P5x cells, with rucaparib 20 µM, 100% = cells with rucaparib alone",111% (inactive)
same,viability,"[18]; at 0.00122 µM, OCI-P5x cells, without rucaparib",116% (inactive)
same,viability,"[18]; at 0.00488 µM, OCI-C5x cells, with rucaparib 10 µM, 100% = cells with rucaparib alone",116% (inactive)
same,viability,"[18]; at 0.00488 µM, OCI-C5x cells, without rucaparib",119% (inactive)
same,viability,"[18]; at 0.00488 µM, OCI-P5x cells, with rucaparib 20 µM, 100% = cells with rucaparib alone",116% (inactive)
same,viability,"[18]; at 0.00488 µM, OCI-P5x cells, without rucaparib",118% (inactive)
same,viability,"[18]; at 0.0195 µM, OCI-C5x cells, with rucaparib 10 µM, 100% = cells with rucaparib alone",102% (inactive)
same,viability,"[18]; at 0.0195 µM, OCI-C5x cells, without rucaparib",111% (inactive)
same,viability,"[18]; at 0.0195 µM, OCI-P5x cells, with rucaparib 20 µM, 100% = cells with rucaparib alone",120% (inactive)
same,viability,"[18]; at 0.0195 µM, OCI-P5x cells, without rucaparib",105% (inactive)
same,viability,"[18]; at 0.0781 µM, OCI-C5x cells, with rucaparib 10 µM, 100% = cells with rucaparib alone",82% (active)
